# Experimental data reported in paper PMC4336329 (PLoS ONE, 2015).
# The whole screen tested about 310,000 compounds, of which about 14,000 (4.5%) showed an effect of 50% or more. The effect is printed as a negative number. What follows is part of a selection rich in strong results, with near analogues and random picks from the rest.
# Molecular target: human ether-à-go-go-related gene (hERG) potassium channel (human, UniProt Q12809)
# Test: primary screen, population patch clamp on CHO cells stably expressing hERG; higher = less effect of the substance
# 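Note: peak tail current of the secondary pulse compared with the same well before compound.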
# Chain of human ether-à-go-go-related gene (hERG) potassium channel (Q12809 whole entry, looked up): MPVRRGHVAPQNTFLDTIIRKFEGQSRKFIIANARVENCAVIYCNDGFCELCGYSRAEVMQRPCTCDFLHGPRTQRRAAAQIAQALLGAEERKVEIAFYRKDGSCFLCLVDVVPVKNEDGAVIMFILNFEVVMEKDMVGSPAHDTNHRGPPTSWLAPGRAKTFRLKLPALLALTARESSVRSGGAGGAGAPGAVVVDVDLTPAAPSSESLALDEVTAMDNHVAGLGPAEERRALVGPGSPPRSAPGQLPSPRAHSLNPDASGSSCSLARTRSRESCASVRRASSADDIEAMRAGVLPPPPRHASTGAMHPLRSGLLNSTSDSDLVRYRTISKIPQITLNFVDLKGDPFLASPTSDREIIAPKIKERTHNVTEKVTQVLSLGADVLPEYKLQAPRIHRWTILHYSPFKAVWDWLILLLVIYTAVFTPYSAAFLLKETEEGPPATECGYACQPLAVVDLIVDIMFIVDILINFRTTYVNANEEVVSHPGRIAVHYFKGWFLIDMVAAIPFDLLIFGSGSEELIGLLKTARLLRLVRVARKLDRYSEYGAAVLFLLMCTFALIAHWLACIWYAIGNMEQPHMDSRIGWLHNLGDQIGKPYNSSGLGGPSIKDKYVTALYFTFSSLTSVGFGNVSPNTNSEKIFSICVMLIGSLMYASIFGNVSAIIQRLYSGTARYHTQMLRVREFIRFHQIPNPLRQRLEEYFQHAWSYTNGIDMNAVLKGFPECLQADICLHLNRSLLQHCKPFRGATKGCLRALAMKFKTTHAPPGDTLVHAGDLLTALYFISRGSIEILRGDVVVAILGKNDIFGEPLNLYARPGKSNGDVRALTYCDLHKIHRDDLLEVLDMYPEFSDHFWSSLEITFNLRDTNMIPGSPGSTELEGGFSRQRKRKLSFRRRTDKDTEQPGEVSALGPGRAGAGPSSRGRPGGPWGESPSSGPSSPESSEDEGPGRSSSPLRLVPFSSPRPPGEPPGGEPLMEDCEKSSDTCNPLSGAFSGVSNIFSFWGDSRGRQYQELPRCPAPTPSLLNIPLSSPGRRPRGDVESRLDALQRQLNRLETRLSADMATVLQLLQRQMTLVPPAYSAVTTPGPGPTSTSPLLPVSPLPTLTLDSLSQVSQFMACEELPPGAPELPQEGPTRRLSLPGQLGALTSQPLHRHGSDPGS
row,Structure (SMILES),"hERG current change (%, negative = inhibition) at 10uM"
1,Cc1cc(N)c2ccccc2n1,7.4%
2,COc1ccc(S(=O)(=O)N2CCCCCC2)cc1C(=O)N(C)CCOc1ccc(Cl)cc1,-47.7%
3,CCCC1CCC(=C(C#N)C(N)=O)CC1 (centres unmarked),-32.8%
4,Cc1cccc2cc(-c3nc4c(C)cccn4c3NCc3ccco3)c(=O)[nH]c12,-11.5%
5,COc1cc(/C=N/Nc2nc(=O)[nH]nc2C)cc(OC)c1O,11.7%
6,CCOC(=O)c1ccccc1NC1c2ccccc2C(=O)N1C1CCN(C(=O)OCC)CC1 (centres unmarked),-56.4%
7,CCN(CC)S(=O)(=O)c1ccc(NC(=O)CO/N=C(\N)c2ccccc2)cc1,-16.6%
8,COc1ccccc1N1CCN(CCCNc2c(C)c(=O)n(C)c(=O)n2C)CC1,-5.42%
9,Nc1ccccc1-c1nnc(-c2ccc(-c3ccccc3)cc2)o1,10.1%
10,CC(C)NCCCCOc1cccc(Br)c1.O=C(O)C(=O)O,-25.8%
11,COCCNC(=O)CN1C(=O)COc2ccc(S(=O)(=O)N3CCCCCC3)cc21,20.3%
12,COc1cc(CNCc2cccnc2)ccc1OCc1ccccc1.Cl,-21.8%
13,O=C(NCc1ccco1)C1CCN(c2nc3ccccc3n2Cc2ccccc2F)CC1,-66.2%
14,COc1ccc(CCC(=O)NCCS(=O)(=O)N2CCN(c3ccccc3)CC2)cc1,-36.6%
15,COc1ccc(CC2(CO)CCN(S(=O)(=O)N(C)C)CC2)cc1,9.82%
16,OCC1(CCc2ccccc2)CCCN(CCCc2ccccc2)C1 (centres unmarked),-70.9%
17,O=C(NCc1ccco1)/C(=C/c1ccc([N+](=O)[O-])cc1)NC(=O)c1ccco1,-69.5%
18,CCc1cccc(CC)c1NC(=S)NCc1nc2ccccc2[nH]1,3.09%
19,CC(=O)NS(=O)(=O)c1ccc(NC(=O)c2ccc(S(=O)(=O)N3CCCC3)cc2)cc1,-0.257%
20,CCc1ccc2c(c1)Sc1ccccc1CC2N1CCN(C)CC1.CS(=O)(=O)O.O (centres unmarked),-69%
21,CC(C)n1cc(CN2CCCC(C(=O)Nc3cccc(-c4cc5ccccc5[nH]4)c3)C2)cn1 (centres unmarked),-46.3%
22,Cc1cc(C)cc(NC(=O)CSc2nc3c(c(=O)n2C)SC(C)C3)c1 (centres unmarked),3.64%
23,COc1ccc(/C=C/C(=O)NC(=S)N2C[C@H]3C[C@H](C2)c2cccc(=O)n2C3)cc1OC,6.67%
24,CCOC(=O)N1CCC(N2CCCC(C(=O)c3cccc(OC)c3)C2)CC1 (centres unmarked),-64.8%
25,Cl.NS(=O)(=O)c1cccc(N2CCNCC2)c1,11.7%

row,Structure (SMILES),"hERG current change (%, negative = inhibition) at 10uM"
1,O=C(NC1CCCCC1)N1CCN(c2ccc(Cl)cc2)CC1,-27.8%
2,CCc1ccccc1NC(=O)CN1CCN(C(=O)CNC(=O)c2ccc(-c3ccccc3)cc2)CC1,-57%
3,C/C(Cn1cnc([N+](=O)[O-])n1)=N/NC(=O)COc1c(Cl)cc(Cl)cc1Cl,-31.4%
4,CC(NC(=O)C1CCN(S(=O)(=O)c2cc([N+](=O)[O-])ccc2Cl)CC1)c1ccccc1 (centres unmarked),11.5%
5,O=C(NCCc1ccccc1)c1ccc(Cl)c([N+](=O)[O-])c1,-27.2%
6,CCCCCOc1ccc(NC(=O)CSc2cccc3cccnc23)cc1,18.8%
7,CCN1CCCC1CNC(=O)C(=O)Nc1cccc(OC)c1 (centres unmarked),-1.67%
8,O=C(NCc1ccco1)/C(=C/c1ccc(Cl)cc1)NC(=O)c1ccco1,-14%
9,COc1ccc(NC(=O)CSc2nc3ccccc3c(=O)n2CCNC(C)=O)c(OC)c1,-25.1%
10,CCCCCC(O)(CCN1CCCCC1)c1ccccc1.Cl (centres unmarked),-82.4%
11,Cc1cc(NC(=O)COC(=O)CC2CCCC2)c([N+](=O)[O-])cc1C,9.34%
12,O=C(c1ccco1)N1CCN(Cc2cc(=O)c(OCc3cccc(F)c3)co2)CC1,-76.4%
13,CCc1ccc(OCC(=O)N/N=C\c2ccco2)c([N+](=O)[O-])c1,-67.4%
14,O=C(Nc1c2c(nn1-c1ccc(F)cc1)CS(=O)C2)C12CC3CC(CC(C3)C1)C2 (centres unmarked),16.7%
15,Cc1ccc(/C=C(\NC(=O)c2ccccc2)C(=O)NCCN2CCOCC2)o1,-3.91%
16,COc1ccc(-c2cc(=O)oc3c(C)c(OC(C)C(=O)NCc4ccccn4)ccc23)cc1 (centres unmarked),-9.16%
17,COc1ccc(C(=O)CC(=O)C(=O)NCCc2cccc(C)c2)cc1,7.31%
18,CCN(C(=O)c1ccc(Cl)c([N+](=O)[O-])c1)c1ccccc1,-5.95%
19,Cc1nnc(SCC(=O)NCc2ccco2)n1-c1ccccc1,26.1%
20,O=C(NCCc1cccc(Cl)c1)c1cccc([N+](=O)[O-])c1,-15.7%
21,Nc1c(-c2ccccc2)c(CSc2nc3ccccc3[nH]2)nn1-c1cccc(Cl)c1,-3.15%
22,O=C1NC(=Nc2ccccc2Cl)S/C1=C\c1cccc([N+](=O)[O-])c1,-0.316%
23,CCCC1=Nc2cc(C(=O)NCCCN3CCOCC3)ccc2Sc2ccccc21,-9.32%
24,CCC1CCCCN1CCCCOc1cccc(Cl)c1.O=C(O)C(=O)O (centres unmarked),-72%
25,Cc1cc(N2CCOCC2)nc2ccc(NC(=S)NCCN(C)C)cc12,13.7%

row,Structure (SMILES),"hERG current change (%, negative = inhibition) at 10uM"
1,O=C(CN1CCCC1)Nc1ccc(Cl)cc1C(=O)c1ccccc1.O=C(O)C(=O)O,-46.8%
2,CN(C)C1=NCCN1CCCC1CCCCC1,-38.6%
3,Clc1ccc(-c2nnc3n2CCCS3)cc1,6.34%
4,CSCCC(NC(=O)c1ccccc1Br)C(=O)NNC(=O)c1csc(N2CCOCC2)n1 (centres unmarked),-33.5%
5,COc1ccc(-c2[nH]ncc2CN2CCCN(C(=O)c3ccco3)CC2)cc1F,-55.2%
6,COc1cccc(C(=O)NNC(=O)c2ccc3ccccc3c2O)c1,7.66%
7,COc1ccc(OC)c(-n2c(-c3cc(-c4ccco4)[nH]n3)n[nH]c2=S)c1,1.18%
8,COc1ccc(NS(=O)(=O)c2cccc(C(=O)N(C)Cc3ccc(SC)cc3)c2)cc1,-9.93%
9,CCC(C)NC(=S)Nc1ccc2nc(N3CCOCC3)cc(C)c2c1 (centres unmarked),5.86%
10,Cc1cccc(NC(=O)CCN2CCCC(C)C2)c1.Cl (centres unmarked),1.45%
11,Cc1nc(-n2nnc3ccccc32)c2c3c(sc2n1)CCCC3,-50.1%
12,CCCc1[nH]nc2c1C1(C(=O)N(CC)c3ccccc31)C(C#N)=C(N)O2 (centres unmarked),-6.38%
13,CCOC(=O)C1(CCCc2ccccc2)CCN(C2CCCC2)CC1,-69.7%
14,CCn1c(=O)c2ccccc2n(Cc2cccc(C)c2)c1=O,3.93%
15,CCC(Sc1ccc2nnc(CCNS(=O)(=O)c3ccc(OC)cc3)n2n1)C(=O)OC (centres unmarked),-10.7%
16,CCN(CC(=O)Nc1c(F)cccc1F)C(=O)c1ccc2ccccc2n1,-19.6%
17,Cc1ccc(C2CC(=O)C=C(O)C2)cc1 (centres unmarked),3.29%
18,O=C(CNC(=O)c1ccco1)Nc1ccncc1,-5.14%
19,CCOc1ccc(NC(=O)Nc2ccon2)cc1,16.7%
20,O=C(CCN1C(=O)C2C3C=CC(C3)C2C1=O)Nc1ccccc1 (centres unmarked),21.1%
21,CCOc1cc(C)c(S(=O)(=O)Nc2ccc3cn[nH]c3c2)cc1C,25.2%
22,CCN1CCN(Cc2ccccc2NC(=O)Nc2ccc(C)cc2)CC1,-0.992%
23,Cc1cccc(-c2nnc(NC(=O)c3cccs3)s2)c1,-21.7%
24,N#CC1(N2CCN(C(=O)c3ccccc3)CC2)CCCCC1,30.1%
25,O=C(c1cc2cc(F)ccc2[nH]1)N1CCN(Cc2ccc3c(c2)OCO3)CC1,-0.31%

row,Structure (SMILES),"hERG current change (%, negative = inhibition) at 10uM"
1,CCCN1Cc2cccc(C(=O)NC(CC(=O)OCC)c3ccc(OC(C)C)cc3)c2C1=O (centres unmarked),-37.6%
2,Cc1ccc(S(=O)(=O)N2CCOCC2)cc1C(=O)NCc1ccccn1,-0.76%
3,O=C(NCc1cccnc1)c1ccc(=O)oc1,-8.85%
4,CC(=O)N1CCc2cc(S(=O)(=O)NCCC(=O)NC3CCCc4ccccc43)ccc21 (centres unmarked),2.54%
5,COc1ccc([N+](=O)[O-])cc1C(=O)C(=O)c1ccccc1,8.56%
6,CN(C)CCCNc1oc(-c2ccccc2Cl)nc1S(=O)(=O)c1ccccc1,-43.3%
7,CCc1ccc2c(CN(CC)Cc3nc4ccccc4c(=O)[nH]3)cc(=O)oc2c1,-71.6%
8,CC(NC(=O)NC1CCCCC1)C(c1cccs1)N1CCN(C)CC1 (centres unmarked),-8.03%
9,COC(=O)c1ccc(NC(=O)CSc2nnc(C3CC3)n2C)cc1,-4.59%
10,Cc1cccc(OCC(=O)N=Nc2c(O)[nH]c3ccc([N+](=O)[O-])cc23)c1,-2.59%
11,COC(=O)c1cc(C)sc1NC(=O)CN1CCN(C(=O)C2CCCO2)CC1 (centres unmarked),-34.7%
12,CCOC(=O)C1(CC2CCCCO2)CCN(S(=O)(=O)c2cccc(F)c2)CC1 (centres unmarked),29.8%
13,CCOC(=O)C1CCCN(Cc2ccc(-c3ccccc3)cc2)C1 (centres unmarked),-10.5%
14,COc1cc(/C=N/NC(=O)CCc2ccccc2)ccc1O,-1.02%
15,COc1cc([N+](=O)[O-])ccc1NC(=O)NCC1CCN(Cc2ccc(Cl)cc2)CC1,-60.9%
16,Cc1nc2cc(C)c(C)cc2s1,15.7%
17,Cc1ccc(C)c(NC(=O)CN(C)C(=O)c2ccc(-n3cncn3)c([N+](=O)[O-])c2)c1,-26.7%
18,COC(=O)c1cc(Cl)cc2c(C)c(C3(O)CCCCC3)[nH]c12,15%
19,Cc1ccc(C2CC(c3ccccc3)=NN2c2ccccc2)o1 (centres unmarked),4.42%
20,O=C(CN1C(=O)C2CC=CCC2C1=O)NCC(=O)Nc1ccc(F)c(F)c1F (centres unmarked),7.55%
21,OC(CNCCC(c1ccccc1)c1ccccc1)COc1ccccc1 (centres unmarked),-71.4%
22,CSCCC(=O)N1CCCC(CO)(CCCc2ccccc2)C1 (centres unmarked),-8.88%
23,N#Cc1c(Cl)nsc1NC(=O)c1ccccc1,8.24%
